In PubChem BioAssay AID488977 (Johns Hopkins Ion Channel Center, 2010):
Among all 310,000 compounds or so, about 1,500 (0.48%) were called active.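 The calls were made as follows: active = initial fluorescence not abnormally high and integrated response B-score, plate-corrected, over 3 SD above library mean; inactive = the rest.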 The full list was thinned out, with actives kept by preference.

Each compound was assayed against High affinity choline transporter 1 (Homo sapiens) (UniProt Q9GZV3) (assay: allosteric activators of human choline transporter – cell-based, membrane potential dye, choline EC20, primary screen (AID 488977)). Settings: CHT-expressing cells, at 10 µM, LV-AA mutant CHT in HEK293 cells; active compounds read high.
Sequence of High affinity choline transporter 1 (Homo sapiens) (Q9GZV3 whole entry, looked up): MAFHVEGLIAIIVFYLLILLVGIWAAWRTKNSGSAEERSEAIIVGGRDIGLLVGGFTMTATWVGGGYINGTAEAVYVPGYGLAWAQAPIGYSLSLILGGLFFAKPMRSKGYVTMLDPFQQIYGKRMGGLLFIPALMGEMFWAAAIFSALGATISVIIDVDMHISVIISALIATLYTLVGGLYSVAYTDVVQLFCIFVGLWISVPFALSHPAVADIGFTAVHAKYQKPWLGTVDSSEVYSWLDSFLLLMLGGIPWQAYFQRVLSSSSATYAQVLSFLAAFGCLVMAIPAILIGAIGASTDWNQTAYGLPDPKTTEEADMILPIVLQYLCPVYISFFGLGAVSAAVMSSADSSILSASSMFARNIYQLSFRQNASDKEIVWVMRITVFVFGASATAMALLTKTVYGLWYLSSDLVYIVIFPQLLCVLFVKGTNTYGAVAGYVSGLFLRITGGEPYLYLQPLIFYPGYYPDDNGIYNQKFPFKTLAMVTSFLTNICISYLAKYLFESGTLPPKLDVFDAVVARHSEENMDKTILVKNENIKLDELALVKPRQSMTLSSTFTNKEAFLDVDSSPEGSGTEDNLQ

| Structure (SMILES) | B-score |
| --- | --- |
| O=C(NCC(c1ccco1)N1CCc2ccccc21)c1cccc(F)c1 (stereo not drawn) | inactive |
| COc1ccc(/C=N/NC(=O)c2cc(-c3cccc(C)c3)nc3ccccc23)cc1O | inactive |
| Cc1ccc(C)c(OCCC(=O)Nc2cccc(S(=O)(=O)N3CCCC3)c2)c1 | inactive |
| Cc1sc2ncnc(N3CCC(C(=O)NNC(=O)c4ccc(F)cc4)CC3)c2c1C | inactive |
| Cn1c(=O)[nH]c(=O)c2c1nc(N1CCN(CCO)CC1)n2CCSc1nc2ccccc2s1 | 7.66 (active) |
| CCOC(=O)c1cn(CC)c2cc(F)c(F)cc2c1=O | 7.03 (active) |
| CCn1cc(S(=O)(=O)c2cccc(C)c2)c(=O)c2cc(F)c(N3CCN(C)CC3)cc21 | 8.24 (active) |
| Cc1ccc(OCC(=O)Oc2ccccc2[N+](=O)[O-])cc1 | inactive |
| CCN1CCN(c2c(Cl)cccc2NC(=O)c2ccc(Br)o2)CC1 | 8.41 (active) |
| N=c1c2c3c(sc2nc2n1CCCCC2)CCCC3 | inactive |
| COc1cc(C(=O)NCC(=O)NCCSc2ccc(Br)cc2)cc(OC)c1OC | inactive |
| CCC(=O)c1ccc(N2CCN(C(=O)c3cc([N+](=O)[O-])ccc3F)CC2)c(F)c1 | inactive |
| O=C1c2ccccc2C(=O)c2c1cccc2N1CCN(CCO)CC1 | 8.6 (active) |
| CCN1/C(=C/c2ccc3ccc(C)cc3[n+]2CC)Sc2ccccc21 | 7.76 (active) |
| Cc1cc(=O)oc2ccc(OCC(=O)O)cc12 | inactive |
| C#CCOCCOCCOCCNc1nc(N2CCN(C(=O)CCCCCCCCCCNC(=O)Cn3cc(CCCCCN)nn3)CC2)nc(N2CCN(C(=O)CCCCCCCCCCNC(=O)[C@H](CO)n3cc(CCCSC)nn3)CC2)n1 | inactive |
| CC1(C)CC[C@]2(C(=O)O)CC[C@]3(C)C(=CCC4[C@@]5(C)CC[C@H](O)C(C)(C)C5[C@H](O)C[C@]43C)[C@@H]2C1 (stereo partly drawn) | inactive |
| Cn1c(=NC(=O)c2ccco2)sc2cccc(F)c21 | inactive |
| Cn1cccc1C(=O)NNC(=O)COc1ccc(Br)cc1 | inactive |
| Cn1c(=NC(=O)c2cnccn2)sc2ccccc21 | 7.8 (active) |
| COc1ccc(S(=O)(=O)N2CCCCCC2)cc1C(=O)N(C)Cc1cccc(OC)c1OC | inactive |
| COc1ccc(-c2cc(C(=O)N/N=C/c3cccnc3)c3ccccc3n2)c(OC)c1 | inactive |
| COC(=O)c1sc(C(F)(F)F)c(-c2ccccc2)c1S(=O)(=O)N(C)C | 9.76 (active) |
| CC(C)c1ccc(S(=O)(=O)N2CCN(C(=O)CN3C(=O)NC(C)(c4ccccc4)C3=O)CC2)cc1 (stereo not drawn) | inactive |
| CCCCCCn1cc(C(=O)O)c(=O)c2cc(F)c(N3CCCCC3)cc21 | inactive |

| Structure (SMILES) | B-score |
| --- | --- |
| COc1ccccc1CNC(=O)C1CCN(S(=O)(=O)c2ccc3c(c2)OCCO3)CC1 | inactive |
| CCN(CC)CCn1c2c(c(SCC(=O)Nc3ccc(C(C)C)cc3)nc1=O)CCC2 | inactive |
| Cc1cc(Nc2ccc(Br)cc2)nc2ccccc12 | inactive |
| Nc1ccccc1SC(C[N+](=O)[O-])c1ccccc1 (stereo not drawn) | inactive |
| CCC(C)(C)NC(=O)c1cc([N+](=O)[O-])ccc1N1CCCCC1 | inactive |
| CCN1C(=O)[C@H]2[C@@H](c3ccc(-c4ccc(OC)cc4)cc3)N[C@@](Cc3ccccc3)(C(=O)OC)[C@H]2C1=O | inactive |
| c1ccc(C2c3[nH]c4ccccc4c3CCN2Cc2cccn2-c2cccnc2)nc1 (stereo not drawn) | inactive |
| c1ccc2c(C[n+]3csc4ccccc43)cccc2c1 | inactive |
| CCOc1ccc(C2c3[nH]c4ccccc4c3CCN2Cc2cn(CC)nc2C)cc1 (stereo not drawn) | inactive |
| CCCn1c(C)cc(-c2csc(NC(=O)CCc3nc4ccccc4c(=O)[nH]3)n2)c1C | inactive |
| COc1ccc(-c2ccc3nnc(SCC(=O)Nc4ccc(NC(C)=O)cc4)n3n2)cc1 | inactive |
| C1=C(CCNc2ncnc3c2cnn3-c2ccccc2)CCCC1 | inactive |
| O=C1c2ccccc2C(=O)c2c1cccc2N1CCN(Cc2ccccc2)CC1 | inactive |
| COc1ccc(/C=C2\SC(=S)N(CCCC(=O)NC3CCCC3)C2=O)cc1OC | inactive |
| Cc1ccccc1C(=O)NCC(c1ccco1)N1CCc2ccccc21 (stereo not drawn) | 7.63 (active) |
| CCOC(=O)[C@H]1[C@H]2COc3ccc(Cl)cc3[C@@H]2N2C(=O)c3cc(C)ccc3NC(=O)[C@@]12C | inactive |
| COc1ccc(CCNC(=O)C(=O)NCC2CCCN2S(=O)(=O)c2cccs2)cc1OC (stereo not drawn) | inactive |
| CCCCCN(C(=O)CCC(=O)OCCOc1ccc(OC)cc1)c1c(N)n(CCCC)c(=O)[nH]c1=O | inactive |
| O=C(c1ccccc1)N1CCN(c2ccc([N+](=O)[O-])c(NCc3ccco3)c2)CC1 | inactive |
| Cc1ccc(OCCCn2c(=O)oc3ccccc32)cc1 | inactive |
| COc1ccc(NC(=O)CN(C)C(=O)c2cccc(S(=O)(=O)N3CCN(c4ccccc4)CC3)c2)cc1 | inactive |
| CSc1ccc(/C=N\NC(=O)CC(=O)NC(C)C)cc1 | inactive |
| O=C(CCCn1c(SCC(=O)c2ccc(F)cc2)nc2ccccc2c1=O)NCc1ccco1 | inactive |
| Cc1cccn2c(=O)c3cc(C#N)c(=O)n(CCCN4CCOCC4)c3nc12 | 7.22 (active) |
| COc1ccc(C(=O)NCC2CCCN2S(=O)(=O)c2cccs2)cc1OC (stereo not drawn) | inactive |

| Structure (SMILES) | B-score |
| --- | --- |
| CS(=O)(=O)N(CC(O)Cn1c2ccccc2c2ccccc21)c1cccc2ccccc12 (stereo not drawn) | inactive |
| C=CCOc1cccc(C2C(C(=O)c3ccc(C)o3)=C(O)C(=O)N2c2nnc(C)s2)c1 (stereo not drawn) | inactive |
| CCN(CC(=O)Nc1cccc(S(=O)(=O)N2CCCCC2)c1)Cc1ccccc1 | inactive |
| CN(/N=C/c1ccccc1)C(=S)c1ccccc1 | inactive |
| O=C(C1CCCO1)N1CCC(c2nc3ccccc3[nH]2)CC1 (stereo not drawn) | inactive |
| CN1C(C(=O)NCc2ccco2)CC2Cn3c(nc4ccccc43)C21 (stereo not drawn) | inactive |
| O=C(Nc1ccc2c(c1)OCO2)c1ccc(N2C(=O)c3ccccc3C2=O)cc1 | inactive |
| COc1cc(C(=O)N(C)Cc2cccc(OC)c2OC)ccc1OCC(=O)Nc1cccc(C(F)(F)F)c1 | inactive |
| CCOc1cc(C(=O)Nc2ccc(S(=O)(=O)Nc3cnc4ccccc4n3)cc2)cc(OCC)c1OCC | inactive |
| Cc1ccc(C(=O)c2ccc(N3CCN(C)CC3)c([N+](=O)[O-])c2)cc1 | 6.4 (active) |
| Cc1nc2ccccc2c(=O)n1Cc1ccc([N+](=O)[O-])cc1 | inactive |
| Nc1ccccc1SCc1cc([N+](=O)[O-])cc2c1OCOC2 | 7.8 (active) |
| CCCc1cc(=O)oc2c(C)c(OC(C)C(=O)NCC(O)c3ccccc3)ccc12 (stereo not drawn) | inactive |
| O=C(Nc1ccc2nc3n(c(=O)c2c1)CCCC3)c1ccc(Cl)nc1 | inactive |
| Cc1c(CCOC(=O)CC23CC4CC(CC(C)(C4)C2)C3)sc[n+]1Cc1ccc([N+](=O)[O-])cc1 | 8.47 (active) |
| Cc1ccc(Cn2cc(C(=O)NN)c(=O)c3ccc(F)cc32)cc1 | inactive |
| COC(=O)c1ccc(SCc2ccccc2)nc1 | inactive |
| Cc1nnc(SCCCn2c(N3CCCCC3)nc3c2c(=O)[nH]c(=O)n3C)s1 | inactive |
| O=C(CCC(=O)c1cccs1)Nc1nc2ccccc2s1 | inactive |
| CN1CCN(c2nc3c(c(=O)[nH]c(=O)n3C)n2Cc2cccc3ccccc23)CC1 | inactive |
| CC1=CC(C)(C)N(C(=O)CSc2nccn2C)c2cc(C)ccc21 | inactive |
| Cc1cc(=O)oc2cc(OCCC[n+]3ccccc3)ccc12 | 8.55 (active) |
| COc1cccc(N2CC(NC(=O)c3ccc4ccccc4c3)CC2=O)c1 (stereo not drawn) | inactive |
| CCCC(=O)Nc1ccc(Cl)c(NC(=O)c2ccc(Br)o2)c1 | inactive |
| Cc1ccccc1NC(=O)COc1cccc2c1CCNC2=O | inactive |

| Structure (SMILES) | B-score |
| --- | --- |
| Cc1ccccc1N1CCN(CCCOc2ccc3c(C)cc(=O)oc3c2)CC1 | inactive |
| COc1ccccc1C(=O)NC(CCSC)C(=O)N1CCN(C/C=C/c2ccccc2)CC1 (stereo not drawn) | inactive |
| COc1ccc(C(=NN)c2ccc(OC)cc2)cc1 | inactive |
| Cn1c(=O)n(C)c2cc(C(=O)Nc3ccc4c(c3)OCO4)ccc21 | 6.95 (active) |
| Cc1cccc(-c2nc(Nc3ccc(O)cc3)c3ccccc3n2)c1 | inactive |
| CCN(CC)CCn1c2c(c(SCC(=O)Nc3nc4ccccc4s3)nc1=O)CCCC2 | inactive |
| COc1cccc(CC2(CO)CCCN(Cc3ccc(OC(F)F)cc3)C2)c1 (stereo not drawn) | inactive |
| Cc1cccn2c(=O)c3cc(C(=O)N4COCC4(C)C)n(C)c3nc12 | inactive |
| O=C(CCC1CCCCC1)Nc1cc(C(F)(F)F)ccc1N1CCOCC1 | inactive |
| CCN1/C(=C\c2ccc3ccccc3[n+]2CC)Sc2cc(C)ccc21 | inactive |
| Cc1nc(/N=C(\N)NC(=O)NC2CCCCC2)nc2ccccc12 | inactive |
| CCCCN(CCCC)CC(O)Cn1c2ccccc2c(=O)c2ccccc21 (stereo not drawn) | 8.77 (active) |
| COc1ccc(Nc2nnc(C)c3ccccc23)cc1 | inactive |
| OCCCNc1nc(-c2ccccc2)c2cc(Cl)ccc2n1 | inactive |
| CCCCCCSc1ccc([C@@H]2[C@@H]3C(=O)N(CC)C(=O)[C@@H]3[C@]3(C(=O)OC)CCCCN23)cc1OC | inactive |
| COc1ccccc1CCC(=O)NNC(=O)c1ccncc1 | inactive |
| Cc1ccc(CNC(=O)c2cc(-c3ccccc3C)n(CC3CC(c4cccc([N+](=O)[O-])c4)=NO3)n2)cc1 (stereo not drawn) | inactive |
| COC(=O)c1c(C)[nH]c(C)c1-c1ccc([N+](=O)[O-])cc1 | inactive |
| CC(C)CC(COCc1ccc(Cl)cc1)N1CCN(C(=O)c2ccc(C(F)(F)F)cc2)CCC1=O (stereo not drawn) | 6.29 (active) |
| CC(=O)N1CC[n+]2c(-c3ccc([N+](=O)[O-])cc3)csc21 | 7.27 (active) |
| COc1ccccc1N(C)S(=O)(=O)c1ccc(Cl)c(C(=O)Nc2ccncc2)c1 | inactive |
| COc1ccc(NC(=O)CN(C)C(=O)CC2CCCCC2)cc1 | inactive |
| CCOc1ccc(C2c3[nH]c4ccccc4c3CCN2Cc2cccn2-c2ncccn2)cc1 (stereo not drawn) | 6.79 (active) |
